Test results taken from PubChem BioAssay (NCI).
Values joined by “and” are separate entries in the source; they are usually repeats but may differ in a detail not shown here. Identical values can stand only once. About 83,000 compounds went through this panel and 20% of them were active in at least one assay; those are over-represented in the sample as a whole.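 For each line, cells grew in 96-well plates with the test compound present at a single concentration for 48 hours.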 Active and inactive are the calls of the source. The calls were made as follows: active = growth percent below 10; inactive = the rest. Where a SMILES comes first, the peptide text is derived from it. [ ]: non-standard residue; d: D form. ξ: configuration not given here. ξV = CC(C)C(N)C(=O)O

Columns and labels:
Test in all cases: NCI-60 one-dose screen, 48 h (100 = growth as untreated, 0 = no growth, -100 = all killed)
[1] = test system: SK-MEL-2 melanoma
[2] = test system: EKVX NSCLC
[3] = test system: SN12C renal
[4] = test system: UO-31 renal
[5] = test system: TK-10 renal
[6] = test system: ACHN renal
[7] = test system: CAKI-1 renal
[8] = test system: A498 renal
[9] = test system: CCRF-CEM leukemia
[10] = test system: MOLT-4 leukemia

With `O=c1ccn(C2CC(O)C(COC(c3ccccc3)(c3ccccc3)c3ccccc3)O2)c(=O)[nH]1` (stereo unspecified) the growth ([1]; 100 µM) was 26% (inactive), the growth ([2]; 100 µM) was 52.8% (inactive) and the growth ([3]; 10 µM) was 95.9% (inactive). For the same molecule, the growth ([3]; 100 µM) was 38.8% (inactive), the growth ([4]; 10 µM) was 54.6% (inactive) and the growth ([4]; 100 µM) was 37.1% (inactive). The growth ([5]; 10 µM) was 95.4% (inactive), the growth ([5]; 100 µM) was 87.8% (inactive) and the growth ([6]; 10 µM) was 86.4% (inactive). The growth ([6]; 100 µM) was 56.9% (inactive), the growth ([7]; 10 µM) was 127% (inactive) and the growth ([7]; 100 µM) was 30.3% (inactive). For the same molecule, the growth ([8]; 10 µM) was 98.6% (inactive), the growth ([8]; 100 µM) was 102% (inactive) and the growth ([9]; 100 µM) was 45.5% (inactive). The growth ([10]; 10 µM) was 67.1% (inactive) and the growth ([10]; 100 µM) was 9.6% (active).

With `CCCC1CCC(=C2C(=O)CCC2=O)O1` (stereo unspecified) the growth ([1]; 10 µM) was 116% (inactive) and 125% (inactive), the growth ([2]; 10 µM) was 86.2% (inactive) and 101% (inactive) and the growth ([3]; 10 µM) was 90.5% (inactive) and 101% (inactive). For the same molecule, the growth ([4]; 10 µM) was 84.8% (inactive) and 96.3% (inactive), the growth ([5]; 10 µM) was 98.2% (inactive) and 118% (inactive) and the growth ([6]; 10 µM) was 95.7% (inactive) and 96.2% (inactive). For the same molecule, the growth ([7]; 10 µM) was 93.9% (inactive) and 90.5% (inactive), the growth ([8]; 10 µM) was 108% (inactive) and 105% (inactive) and the growth ([9]; 10 µM) was 123% (inactive) and 99.8% (inactive). For the same molecule, the growth ([10]; 10 µM) was 134% (inactive) and 120% (inactive).

In the case of `COC(=O)C1=COC(C)C2C[n+]3ccc4c([nH]c5ccccc54)c3CC12` (stereo unspecified), the growth ([1]; 10 µM) is reported as 103% (inactive) and 85.1% (inactive), the growth ([2]; 10 µM) is reported as 102% (inactive) and 93% (inactive) and the growth ([3]; 10 µM) is reported as 95.9% (inactive) and 78.7% (inactive). The growth ([4]; 10 µM) was 79.1% (inactive) and 73.4% (inactive), the growth ([5]; 10 µM) was 107% (inactive) and 126% (inactive) and the growth ([5]; 100 µM) was 110% (inactive) and 56.8% (inactive). For the same molecule, the growth ([6]; 10 µM) was 99.7% (inactive) and 88.9% (inactive), the growth ([7]; 10 µM) was 101% (inactive) and 94.4% (inactive) and the growth ([8]; 10 µM) was 72.8% (inactive) and 94.7% (inactive). For the same molecule, the growth ([9]; 10 µM) was 97.4% (inactive) and 104% (inactive) and the growth ([10]; 10 µM) was 98.8% (inactive) and 94.3% (inactive).

With `COc1c(O)cc2oc3cc(O)c(CC=C(C)C)c(O)c3c(=O)c2c1CC=C(C)C` the growth ([1]; 10 µM) was 89.8% (inactive), the growth ([2]; 10 µM) was 54% (inactive) and the growth ([3]; 10 µM) was 51.5% (inactive). The growth ([4]; 10 µM) was 49.3% (inactive), the growth ([5]; 10 µM) was 89.1% (inactive) and the growth ([6]; 10 µM) was 58.8% (inactive). For the same molecule, the growth ([7]; 10 µM) was 56.2% (inactive), the growth ([8]; 10 µM) was 97.2% (inactive) and the growth ([9]; 10 µM) was 47.8% (inactive). The growth ([10]; 10 µM) was 42.3% (inactive).

`Nc1ccc2cc3ccc(N)cc3nc2c1` was tested, and the growth ([1]; 10 µM) was -26.2% (active), the growth ([2]; 10 µM) was 88.3% (inactive) and 25.2% (inactive) and the growth ([3]; 10 µM) was 86.2% (inactive) and 9.16% (active). The growth ([4]; 10 µM) was 86.3% (inactive) and -14.7% (active), the growth ([5]; 10 µM) was 120% (inactive) and 25.8% (inactive) and the growth ([6]; 10 µM) was 108% (inactive) and 1.69% (active). The growth ([7]; 10 µM) was 87.8% (inactive) and 4.44% (active), the growth ([8]; 10 µM) was 85.6% (inactive) and 1.64% (active) and the growth ([9]; 10 µM) was 6.51% (active). The growth ([10]; 10 µM) was 90% (inactive) and 8.01% (active).

For `CC(C)C(NC(=O)CN)C(=O)O` (stereo unspecified) (H-Gly-[ξV]-OH), the growth ([1]; 10 µM) was 108% (inactive) and 109% (inactive), the growth ([2]; 10 µM) was 102% (inactive) and 103% (inactive) and the growth ([3]; 10 µM) was 104% (inactive) and 100% (inactive). The growth ([4]; 10 µM) was 84% (inactive), the growth ([5]; 10 µM) was 103% (inactive) and 93.9% (inactive) and the growth ([6]; 10 µM) was 102% (inactive) and 109% (inactive). For the same molecule, the growth ([7]; 10 µM) was 96.4% (inactive) and 97.1% (inactive), the growth ([8]; 10 µM) was 102% (inactive) and 99.9% (inactive) and the growth ([9]; 10 µM) was 91.9% (inactive) and 96% (inactive). The growth ([10]; 10 µM) was 79.2% (inactive) and 101% (inactive).

With `COc1cccc2c1C(=O)c1c(O)c3c(c(O)c1C2=O)C[C@@](O)(C(C)=O)C[C@@H]3OC1CC(N)C(O)C(C)O1` (stereo partly specified) the growth ([1]; 10 µM) was -38.6% (active), the growth ([2]; 10 µM) was -3.48% (active) and the growth ([3]; 10 µM) was 8.87% (active). The growth ([4]; 10 µM) was 11.3% (inactive), the growth ([5]; 10 µM) was 18.5% (inactive) and the growth ([5]; 50 µM) was -97.7% (active) and -90.9% (active). The growth ([6]; 10 µM) was 0.546% (active), the growth ([7]; 10 µM) was -31.1% (active) and the growth ([8]; 10 µM) was -71.7% (active). The growth ([9]; 10 µM) was -24.1% (active) and the growth ([10]; 10 µM) was -26.1% (active).

With `CCCCCCCCCCCCSC(=NC)NC` the growth ([1]; 10 µM) was 79.2% (inactive) and 95.8% (inactive), the growth ([2]; 10 µM) was 71.1% (inactive) and the growth ([3]; 10 µM) was 39.4% (inactive) and 60.4% (inactive). The growth ([4]; 10 µM) was 35.2% (inactive) and 49.6% (inactive), the growth ([5]; 10 µM) was 62.1% (inactive) and 71.2% (inactive) and the growth ([6]; 10 µM) was 43% (inactive) and 86.4% (inactive). For the same molecule, the growth ([7]; 10 µM) was 45.8% (inactive) and 73.6% (inactive), the growth ([8]; 10 µM) was 72.3% (inactive) and the growth ([9]; 10 µM) was 23.7% (inactive). The growth ([10]; 10 µM) was 1.27% (active) and 19.1% (inactive).

For `Oc1ccc(N=Nc2ccccn2)c(O)c1`, the growth ([1]; 10 µM) was 27.8% (inactive), the growth ([2]; 10 µM) was 24.1% (inactive) and the growth ([3]; 10 µM) was 20.5% (inactive). The growth ([4]; 10 µM) was 5.48% (active), the growth ([5]; 10 µM) was 36.1% (inactive) and the growth ([6]; 10 µM) was 13.8% (inactive). For the same molecule, the growth ([8]; 10 µM) was 59.2% (inactive), the growth ([9]; 10 µM) was 3.95% (active) and the growth ([10]; 10 µM) was 4.34% (active).

For `CCC(C)(C)c1cc(O)c(C(C)(C)CC)cc1O`, the growth ([1]; 10 µM) was 24.4% (inactive), the growth ([2]; 10 µM) was 43.4% (inactive) and the growth ([3]; 10 µM) was 36.5% (inactive). For the same molecule, the growth ([5]; 10 µM) was 63.2% (inactive), the growth ([6]; 10 µM) was 43.4% (inactive) and the growth ([7]; 10 µM) was 41.4% (inactive). For the same molecule, the growth ([8]; 10 µM) was 50.1% (inactive) and the growth ([10]; 10 µM) was 24.7% (inactive).
